Screening results (PubChem BioAssay)
TWEAK Fn14 block: inhibitors of TWEAK-Fn14 signaling, primary screen, luciferase reporter cells, uHTS | 360,000 tested, 2% active | inhibition, % at 10 µM | TWEAK-stimulated Fn14 reporter cells, luciferase luminescence, 8 h; in the data active = inhibition above about 50%
LMP1 NFkB inh: EBV LMP1-driven NF-kappaB luciferase reporter inhibitors, primary screen, cell-based, luminescence, single point; AID 504558, 2011; 350,000 tested, 0.69% active; LMP1-induced NF-kappaB luciferase reporter cells; inhibition, % at 12.5 µM; in the data active = inhibition above about 41%; inconclusive = no clear call, values can overlap the other calls
EWS-Fli block: EWS/Fli-driven NR0B1 reporter inhibitors, primary screen, A673 cells, NR0B1 luciferase, luminescence, MLPCN library; viability-normalised; inhibition, % at 12.6 µM; 350,000 tested, 0.67% active; AID 651661, 2012;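 active = mean inhibition of at least 50% after viability correction, with every replicate also passing that limit; inconclusive = mean reaches 50% but only one of two replicates passes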;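 also: firefly luciferase signal divided by Alamar Blue viability fluorescence both relative to DMSO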
TROY signal inh: inhibitors of TROY-driven NF-kB signaling, primary screen, Q293 LMP1-TROYcd cells, NF-kB luciferase, uHTS. Q293 LMP1-TROYcd NF-kB luciferase reporter, 4 h. inhibition, % at 10 µM. 360,000 tested, 0.98% active;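 active = compounds whose plate-normalised and pattern-corrected inhibition of the luciferase reporter signal at the single screening dose is 50% or more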
LGR2 inh: inhibitors of bursicon-induced LGR2 CRE-luciferase signal, primary screen, cell-based, HEK293, CRE-luciferase reporter, bursicon stimulation; 380,000 tested, 0.35% active; AID 720647, 2013; inhibition, % at 9.99 µM; bursicon-stimulated, 4 h; Drosophila bursicon receptor LGR2 (rickets);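 active = drop in luminescence signal, shown as inhibition above about 50% in the replicate tests, limit read from the data, passing the limit was not always enough; inconclusive = probably only some replicates passing the limit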;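 also: agonist challenge used bursicon conditioned medium at about half maximal strength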
Hits are given with their value; n = inactive; u = inconclusive; x = no result shown. The list is not random: actives were taken first. Their share in the collection is about 2.5%.

SMILES | TWEAK Fn14 block | LMP1 NFkB inh | EWS-Fli block | TROY signal inh | LGR2 inh
CC1(C)Nc2ccccc2C(=O)N1c1ccccc1 | n | 62 | n | n | n
C[C@H](CO)N1C[C@H](C)[C@H](CN(C)C(=O)Nc2ccc3c(c2)OCO3)Oc2ccc(NC(=O)c3ccncc3)cc2C1=O | x | x | n | x | n
O=C(O)CN1C(=O)/C(=C\c2cn(-c3ccccc3)nc2-c2ccccc2)SC1=S | n | n | x | n | x
CCOc1ccc(C(=O)NC(=S)N(Cc2ccccc2)Cc2ccccc2)cc1 | n | 50.5 | n | n | n
N#Cc1c(NC(=O)c2nc3ncccn3n2)sc2c1CCCCC2 | 70.5 | n | x | n | n
C[C@H]1CN([C@@H](C)CO)C(=O)c2cc(-c3ccccc3)cnc2O[C@@H]1CN(C)C(=O)Cc1cccnc1 | x | x | n | x | n
CCOC(=O)/C=C/C(=O)Nc1ccc(Oc2ccccc2)cc1 | 70.8 | n | n | n | 101.7
C/C=C/c1cnc2c(c1)C(=O)N([C@H](C)CO)C[C@@H](C)[C@@H](CN(C)Cc1ccc(F)cc1)O2 | x | x | n | x | n
Cc1nn2cc(-c3ccc(Cl)cc3)nc2s1 | 63 | n | x | n | x
O=C(c1cc2ccccc2c(=O)o1)N1CCCc2ccccc21 | n | n | x | n | x
O=C(Cc1ccccc1)Nc1scc(-c2ccccc2)c1C(=O)N1CCOCC1 | n | n | x | n | x
CC1CCCN(C2=NC(=O)/C(=C/c3cn(-c4ccccc4)nc3-c3cccc(S(=O)(=O)N(C)C)c3)S2)C1 (configuration not stated) | n | n | x | n | x
CC1(C)C2CCC(C2)C1(C)NC(=O)CN1CCCC1 (configuration not stated) | n | n | n | n | n
CO[C@H]1CN(C)C(=O)c2cc(NC(=O)Nc3ccccc3F)ccc2OC[C@@H](C)N(CC2CC2)C[C@@H]1C | x | x | n | x | n
COc1cc(/C=C(\C#N)c2nc3ccccc3[nH]2)ccc1Oc1ccc([N+](=O)[O-])cn1 | n | n | x | 52.3 | n
Cc1ccc(/C=C/C(=O)N2CCN(S(=O)(=O)c3cccs3)CC2)o1 | 85.7 | n | n | n | n
O=C(CNC(=O)OCc1ccccc1)NCC(=O)NC(Cc1c[nH]c2ccccc12)C(=O)O (configuration not stated) | n | x | n | 51 | n
CC(=O)N1[C@@H]2c3ccc(C4=CCCCC4)c(=O)n3C[C@@H]2[C@@H](CO)[C@@H]1C(=O)N1CCCCC1 | x | x | n | x | n
COc1ccc(NC(=O)C#Cc2ccccc2)cc1OC | 95 | n | n | n | n
S=C(NCCCN1CCOCC1)N1CCN(c2nc(-c3ccc(Cl)cc3)cs2)CC1 | n | 44.1 | n | n | n
Cc1cc2ncc(-c3ccc(Cl)cc3)cn2n1 | n | n | n | n | n
O=C(C[C@@H]1CC[C@@H]2NC[C@H](O)COC[C@H]2O1)Nc1ccc(-c2ccccc2)cc1 | x | x | n | x | n
CCC(CC)COC(=O)C1=C(C)NC(=O)NC1c1ccc(N(C)C)cc1 (configuration not stated) | n | n | n | n | n
COC(=O)c1c(NC(=O)C2COc3ccccc3O2)sc2c1CCN(C(C)=O)C2 (configuration not stated) | 55 | n | x | n | n
CCC1CCCCN1C(=O)CSc1nnc(-c2ccc3c(c2)OCCO3)o1 (configuration not stated) | n | n | x | n | n
SMILES | TWEAK Fn14 block | LMP1 NFkB inh | EWS-Fli block | TROY signal inh | LGR2 inh
COc1ccccc1N(C)S(=O)(=O)c1ccc(C(=O)Nc2ccc3nc(C)sc3c2)cc1 | n | n | x | 50 | n
CN(C)C(=O)C[C@@H]1CC[C@@H](NC(=O)NC2CCCCC2)[C@H](CO)O1 | x | x | n | x | n
O=C(Nc1cccc(F)c1)N1CCCCN2[C@H](CO)[C@H](c3ccc(C#CC4CC4)cc3)[C@H]2C1 | x | x | n | x | n
Cc1c(C(=O)Nc2cccc(Cl)c2)oc2ccc(S(=O)(=O)N3CCC4(CC3)OCCO4)cc12 | 62.4 | n | n | n | n
Cc1ccc(-n2c(-c3cnccn3)n[nH]c2=S)c(Br)c1 | n | n | n | n | n
C[C@@H]1CN([C@H](C)CO)C(=O)c2cccc(NS(=O)(=O)c3cn(C)cn3)c2O[C@@H]1CN(C)S(=O)(=O)c1ccc(Cl)cc1 | x | x | n | x | n
Cn1nnnc1Sc1ncnc2scc(-c3cccc4ccccc34)c12 | 60 | n | n | n | n
O=c1cc(Cl)nc2ccccn12 | n | 71 | n | n | n
C[C@H](O)C#Cc1cnc2c(c1)C(=O)N([C@@H](C)CO)C[C@@H](C)[C@@H](CN(C)Cc1ccc(-c3ccccc3)cc1)O2 | x | x | n | x | n
CC(=O)CSc1nc(N)c(C#N)c(-c2cccs2)c1C#N | 52 | n | x | n | x
